SMARCA2 activ = SMARCA2 (BRM) function activators, primary screen, cell-based, luminescence, high throughput | AID 652017, 2013 | hit rate 1% among 370,000 | MG213 cells, MMTV-luciferase reporter, dexamethasone, overnight | activation, % at 9.1 µM; in the data active = activation above about 7.8%
GAA850 FXN act = FXN promoter activators, primary screen, cell-based, luciferase luminescence, HEK293 lucGAA850. activation, % at 6 µM. HEK293 lucGAA850 FXN promoter luciferase reporter, 24 h; percent of 10 µM SAHA response. hit rate 0.56% among 360,000;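 active = activation above the average of all compounds screened plus 3 SD, cutoff fixed separately per campaign, cut at about 7.5% in these data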
GalR3 antag = GalR3 antagonists in HEK293 cells, primary screen, cell-based, fluorescence readout; Galanin receptor type 3 (Homo sapiens), O60755; hit rate 0.44% among 360,000; inhibition, % at 3 µM; AID 651719, 2012; HEK293 GalR3-CNG cAMP membrane potential fluorescence; galR3 body fused to GalR1 C-terminus;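 active = inhibition above the screen-wide average plus 3 SD, cut at about 13% in these data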;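 also: forskolin and galanin both at EC90 stimulate the cells; cAMP rise reported by CNG channel membrane potential dye signal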
Gli-Sufu block = Gli-Sufu pathway antagonists, primary screen, luciferase luminescence, Sufu-KO-LIGHT cells, uHTS; Sufu-KO-LIGHT fibroblasts, Gli luciferase reporter luminescence; inhibition, % at 5 µM; hit rate 0.74% among 340,000; AID 588413, 2011;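 active = inhibition above about 55%, limit read from the data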
H9c2 protect = cardioprotection against H2O2-induced cell death, primary screen, uHTS, H9c2 cells, ATPLite luminescence; H9c2 cardiomyocytes, H2O2 injury protection, 2 h; protection from H2O2 cell death, % at 20 µM; AID 588492, 2011; hit rate 0.63% among 360,000;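 active = compounds giving at least 50% protection of heart cells from peroxide-induced death in the single-dose screen, raw or plate-pattern-corrected value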
COUP-TFII inh = NR2F2 transcriptional activity inhibitors, primary screen, cell-based, luciferase reporter, HEK293T, luminescence. AID 686940, 2013. hit rate 0.7% among 370,000. HEK293T NGFI-A luciferase reporter. inhibition, % at 8.6 µM;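 active = inhibition above a per-plate cutoff, mean inhibition of test wells between control levels plus 3 SD, cut at about 38% in these data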;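 also: cells cotransfected with COUP-TFII expression vector driving the NGFI-A reporter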
Target sequence (P24468 whole entry, looked up): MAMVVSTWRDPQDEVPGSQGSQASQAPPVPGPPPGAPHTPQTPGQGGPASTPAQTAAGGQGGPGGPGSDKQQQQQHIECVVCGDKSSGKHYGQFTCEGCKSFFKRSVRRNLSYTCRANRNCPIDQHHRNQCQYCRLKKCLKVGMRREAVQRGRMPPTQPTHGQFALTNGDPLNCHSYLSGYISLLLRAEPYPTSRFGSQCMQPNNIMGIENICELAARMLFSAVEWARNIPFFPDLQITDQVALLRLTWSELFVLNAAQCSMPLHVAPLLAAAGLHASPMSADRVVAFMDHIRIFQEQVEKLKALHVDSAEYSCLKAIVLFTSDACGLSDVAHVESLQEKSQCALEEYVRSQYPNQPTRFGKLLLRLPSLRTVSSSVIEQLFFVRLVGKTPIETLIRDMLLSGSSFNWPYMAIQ
GalR3 antag conf = GalR3 antagonist hit confirmation, cell-based, fluorescence, triplicate | shares compounds with GalR3 antag | HEK293 GalR3 CNG cAMP biosensor, membrane potential fluorescence; galR3 fused to GalR1 carboxy tail; challenged with forskolin and galanin at EC90 | inhibition, % at 3 µM | hit rate 59% among 1,600 | AID 652245, 2013;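 active = inhibition above the primary screen's cutoff, the mean inhibition of all screened compounds plus 3 SD, cut at about 13% in these data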
CNG parental = nonspecific cAMP agonists in parental HEK-CNG cells, counter-screen for GalR3 antagonist project, cell-based, fluorescence, high throughput. activation, % at 3 µM. hit rate 10% among 1,600. shares compounds with GalR3 antag. AID 652268, 2013. HEK293-CNG parental cells, cAMP membrane potential fluorescence; normalised: DMSO wells 0%, forskolin wells 100%; in the data active = activation above about 1.3%
Of the large screens only hits and unclear results are named; the others gave an inactive call (follow-up assays come after a bar, where shown). Rows were chosen to be rich in hits. Some 3.4% of all compounds tested hit in one or more screens of this group.

COc1ccc(OCCOC(=O)c2[nH]c(C)c(C(C)=O)c2C)cc1	GalR3 antag 16 | GalR3 antag conf inactive | CNG parental inactive
CCN(CC)S(=O)(=O)c1ccc(N2CCOCC2)c(NC(=O)COc2ccccc2)c1	none (no result: GalR3 antag) | GalR3 antag conf 12.9 | CNG parental inactive
Oc1ccccc1C1CCCCC1c1ccccc1 (centres undefined)	none
CSc1ccc(C#N)cc1NC(=O)c1ccc(Cl)nc1	none
Cc1ccc(S(=O)(=O)Oc2ccccc2/C=N/Nc2ccc(C(=O)O)cc2)cc1	GalR3 antag 18.1 | GalR3 antag conf inactive | CNG parental inactive
COc1ccc(S[C@]2(C(=O)N3CCN(C(C)=O)CC3)CC(=O)N(C(=O)CCc3ccccc3)[C@@H]2c2ccc(OC)cc2)cc1	none (no result: GAA850 FXN act, GalR3 antag, Gli-Sufu block, H9c2 protect)
Cc1cc2nnc(SCC(=O)OC(C)C)n2c2ccccc12	none
COc1cc(C(=O)N/N=C/c2sccc2C)cc(OC)c1OC	GalR3 antag 14 | GalR3 antag conf inactive | CNG parental 1.8
[O-][n+]1c2cc(C(F)(F)F)ccc2c2n1CCN=C2c1ccc(Cl)cc1	none (no result: GalR3 antag) | GalR3 antag conf inactive | CNG parental inactive
CCOc1cc(/C=C2\CCC/C(=C\c3cc(Cl)c(O)c(OCC)c3)C2=O)cc(Cl)c1O	GalR3 antag 24 | GalR3 antag conf 53 | CNG parental inactive
NC(=O)CC(NC(=O)c1ccccc1)c1ccc(N2CCN(c3ccccc3)CC2)c([N+](=O)[O-])c1 (centres undefined)	none
CCOc1ccccc1OCC(=O)N/N=C(\C)Cc1ccc(OC)cc1	GalR3 antag 22 | GalR3 antag conf inactive | CNG parental inactive
O=C(NCc1ccc(Cl)cc1)C(=O)c1cn(CC(=O)N2CCOCC2)c2ccccc12	GalR3 antag 19.3 | GalR3 antag conf inactive | CNG parental inactive
COc1ccc(C)cc1NC(=O)c1ccc(NS(=O)(=O)c2cccc3cccnc23)cc1	GalR3 antag 51 | GalR3 antag conf 85 | CNG parental inactive
O=C(COc1ccc(Cl)cc1)NCCCNC(=O)c1cccnc1	none
Cc1ccc(N=Cc2ccccc2O)cc1Cl	none
CCOC(=O)C1CCN(C2CCN(Cc3nc(-c4ccccc4)no3)CC2)CC1	GalR3 antag 12.8 | GalR3 antag conf inactive | CNG parental inactive
CCOC(=O)CC(N)c1ccc(OC)cc1 (centres undefined)	GalR3 antag 14 | GalR3 antag conf 13 | CNG parental inactive
COc1cc2c(cc1OC)-c1cc(Nc3ccccc3)nc(=O)n1CC2	GalR3 antag 44 | GalR3 antag conf 57 | CNG parental inactive
Cc1ccc(N=C2NC(=O)/C(=C/c3cccnc3)S2)cc1C	GalR3 antag 15 | GalR3 antag conf inactive | CNG parental inactive
COc1ccc(C2C3=C(CCCC3=O)Nc3ccc4ncccc4c32)cc1OC (centres undefined)	none
CC(=O)Nc1ccc(Cl)cc1C(=O)c1ccc[nH]1	none (no result: Gli-Sufu block)
O=S(=O)(Nc1nc2ccccc2nc1NCC1CCCO1)c1cc(Cl)ccc1Cl (centres undefined)	GalR3 antag 15.2 | GalR3 antag conf inactive | CNG parental inactive
COc1ccc(OC)c(N2CC(O)=C(c3nc4ccccc4s3)C2=N)c1	none
N#C/C(=C(/O)COc1ccc(Cl)cc1)c1nc2ccccc2s1	GalR3 antag 14 | GalR3 antag conf inactive | CNG parental 1.3
CCOC(=O)CCCCC(=O)c1[nH]c(=O)[nH]c1CSc1nnc2c3ccccc3n(C(C)C)c2n1	GalR3 antag 31 | GalR3 antag conf 18 | CNG parental inactive
c1ccc(N2CCN(c3cnc4ccccc4n3)CC2)cc1	none
Cc1ccsc1/C=N/NC(=O)c1cccnc1	none
CC(C)(CNS(C)(=O)=O)SCc1ccc(Cl)cc1	none
CN1CCN(c2ncnc3c2[nH]c2ccc(F)cc23)CC1	none
CCNc1nc(NCC)nc(N(C)/N=C/c2ccco2)n1	none
COc1ccc(N2CCN(C(=O)CCCCCn3c(=S)[nH]c4cc5c(cc4c3=O)OCO5)CC2)cc1	none (no result: SMARCA2 activ, GalR3 antag, COUP-TFII inh)
COCCN(Cc1cc2cc(C)ccc2[nH]c1=O)S(=O)(=O)c1ccc(Cl)cc1	GalR3 antag 73 | GalR3 antag conf inactive | CNG parental inactive
CCCN(CCC)C(=O)c1cc2c(=O)[nH]c3ccc(C)cc3c2s1	none
COc1cccc(NCc2cc3c(C(C)(C)C)nn(-c4ccccc4)c3[nH]c2=O)c1	none
Nc1cc(=O)[nH]c(=O)n1-c1cccc(F)c1	GalR3 antag 27 | GalR3 antag conf inactive | CNG parental inactive
Cn1c(C(=O)NN)cc2cc(Oc3ccccc3)ccc21	GalR3 antag 60 | GalR3 antag conf 44 | CNG parental inactive
Cc1occc1-c1nnc(SCC(=O)NC2CC2)n1C(C)C	none
COc1ccc(/C=C/C(=O)Oc2ccc(C=O)cc2OC)cc1	none
Cc1csc2ncnc(N3CCN(C(=S)Nc4ccc(C(F)(F)F)cc4)CC3)c12	GalR3 antag 67 | GalR3 antag conf 93 | CNG parental 1.8
FC(F)(F)c1cccc(/C=N/NC(=S)NC2CCCCC2)c1	GalR3 antag 90 | GalR3 antag conf 84 | CNG parental 2.5
CN(C(=O)c1ccc(S(=O)(=O)c2cccc(Cl)c2)c([N+](=O)[O-])c1)C1CCCCC1	GalR3 antag 22 (no result: Gli-Sufu block) | GalR3 antag conf inactive | CNG parental inactive
Cc1ccc(N(C)c2nc(N)nc(N)c2N=O)cc1	none (no result: GAA850 FXN act, Gli-Sufu block, H9c2 protect)
Cn1cc(CNC(=O)c2cc(-c3ccccc3)nc3ccc(Br)cc23)cn1	none
